Among all 5,500 compounds or so, about 2,000 (36%) were called active. Another 18% or so got no clear call; they are omitted. Cut-off read from the data, not from the text of the source: active = normalized growth mostly below about 0.91 (no sharp cut-off); inconclusive = no clear call, values can overlap the other calls; inactive = mostly above about 0.92. This is one part of the list.
Experiment: chemical genetic growth profiling, strain panel (AID 1159580);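 note: tested at 20 µM; growth read once vehicle control cultures reached saturation at 30 °C; 1 = growth at the plate median or of vehicle wells; lower values mean less growth of the strain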
Conditions: S. cerevisiae deletion strains, growth OD
[1] = locus YDR150W, strain NUM1, hits give low values
[2] = locus YGR078C, strain PAC10, hits give low values
[3] = locus YMR263W, strain SAP30, hits give low values
[4] = locus YPL055C, strain LGE1, hits give low values

Measured: normalized growth

CCN(CC)C(=O)N[C@@H]1C[C@@H]2c3cccc4[nH]cc(c34)C[C@H]2N(C)C1
inactive: locus YAL040C, strain CLN3, hits give low values 1 | locus YCL061C, strain MRC1 (second series), hits give low values 1.01 | [1] 1 | locus YDR363W, strain ESC2, hits give low values 1.01 | locus YER002W, strain NOP16, hits give low values 0.995 | [2] 1.01 | [3] 1 | locus YMR307W, strain GAS1, hits give low values 1.01 | locus YNL128W, strain TEP1, hits give low values 1.01 | locus YNL175C, strain NOP13, hits give low values 0.993 | locus YNL197C, strain WHI3, hits give low values 0.995 | locus YNL224C, strain SQS1, hits give low values 1.02 | locus YOR083W, strain WHI5 (second series), hits give low values 1.01 | [4] 1.01

COC(CNc1cccc(Cl)c1C#N)OC
inactive: locus YAL013W, strain DEP1, hits give low values 0.997 | locus YBR229C, strain ROT2, hits give low values 0.994 | locus YDL101C, strain DUN1, hits give low values 0.983 | locus YDL134C, strain PPH21, hits give low values 0.961 | [1] 1.01 | locus YEL061C, strain CIN8, hits give low values 0.971 | [2] 0.989 | locus YGR229C, strain SMI1, hits give low values 0.978 | locus YHR030C, strain SLT2, hits give low values 0.944 | locus YHR087W, strain rtc3, hits give low values 0.98 | locus YJL187C, strain SWE1, hits give low values 0.981 | locus YJR043C, strain POL32, hits give low values 0.989 | locus YJR075W, strain HOC1, hits give low values 0.958 | locus YLR039C, strain RIC1, hits give low values 0.983 | locus YLR058C, strain SHM2 (second series), hits give low values 0.989 | locus YLR085C, strain ARP6, hits give low values 0.931 | locus YLR262C, strain YPT6, hits give low values 0.979 | locus YML094W, strain GIM5, hits give low values 0.953 | locus YMR219W, strain ESC1, hits give low values 0.986 | [3] 1.01 | locus YNL153C, strain GIM3, hits give low values 0.946 | locus YNL298W, strain CLA4 (second series), hits give low values 0.979 | locus YNL322C, strain KRE1, hits give low values 0.98 | locus YNR030W, strain Alg12, hits give low values 0.976 | [4] 1.03 | locus YPL241C, strain CIN2, hits give low values 0.95 | locus YPR135W, strain CTF4, hits give low values 0.957
